Laboratory results: PubChem BioAssay (NCATS)
Records with an inconclusive call do not appear. A call without a number means that no potency is given here. The source made the active and inactive calls. Calls come from the whole dose curve; as a rule, active = well fitted inhibition curve with a large enough effect; inconclusive = small, poorly fitted or top-dose-only effect; inactive = no such curve, though single readings can be large or run the other way.

What follows are molecules tested against Rap guanine nucleotide exchange factor 4 (Homo sapiens) (UniProt Q8WZA2) (assay: Confirmatory qHTS for antagonist of cAMP-regulated guanine nucleotide exchange factor 4 (EPAC2) (AID 1645885; note: nearly all actives have a fitted effect of over 25% in size; note: potency is the fitted concentration of half-maximal effect)). Details: EPAC2 Rap1B-BODIPY-GDP exchange fluorescence, biochemical; series mostly up to 12.7 µM.
Sequence of Rap guanine nucleotide exchange factor 4 (Homo sapiens) (Q8WZA2 whole entry, looked up): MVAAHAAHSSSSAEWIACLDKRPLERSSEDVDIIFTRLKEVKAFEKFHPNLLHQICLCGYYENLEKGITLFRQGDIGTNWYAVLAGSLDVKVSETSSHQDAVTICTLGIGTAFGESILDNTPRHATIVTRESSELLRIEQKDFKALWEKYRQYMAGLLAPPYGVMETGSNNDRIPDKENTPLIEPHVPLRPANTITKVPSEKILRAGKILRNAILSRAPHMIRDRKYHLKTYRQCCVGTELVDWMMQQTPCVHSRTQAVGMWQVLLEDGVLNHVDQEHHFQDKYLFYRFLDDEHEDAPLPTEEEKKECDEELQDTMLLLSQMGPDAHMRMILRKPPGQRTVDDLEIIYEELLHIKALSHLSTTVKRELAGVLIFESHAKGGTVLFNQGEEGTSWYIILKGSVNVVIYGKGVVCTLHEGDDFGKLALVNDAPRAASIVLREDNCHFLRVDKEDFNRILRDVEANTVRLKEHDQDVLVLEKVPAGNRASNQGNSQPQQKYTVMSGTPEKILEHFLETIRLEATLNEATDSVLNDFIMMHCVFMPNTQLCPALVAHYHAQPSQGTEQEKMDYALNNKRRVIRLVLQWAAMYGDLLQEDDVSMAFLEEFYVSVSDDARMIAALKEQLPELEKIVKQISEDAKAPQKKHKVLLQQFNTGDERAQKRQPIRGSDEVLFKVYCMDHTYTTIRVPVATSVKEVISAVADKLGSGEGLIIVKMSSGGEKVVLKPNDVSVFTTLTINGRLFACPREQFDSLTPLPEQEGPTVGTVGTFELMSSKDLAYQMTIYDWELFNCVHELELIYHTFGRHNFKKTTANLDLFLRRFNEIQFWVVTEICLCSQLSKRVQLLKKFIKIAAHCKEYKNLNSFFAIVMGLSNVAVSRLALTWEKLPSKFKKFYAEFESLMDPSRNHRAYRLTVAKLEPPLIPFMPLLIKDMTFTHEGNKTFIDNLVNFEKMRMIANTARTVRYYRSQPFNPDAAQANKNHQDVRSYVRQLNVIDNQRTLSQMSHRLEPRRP
`COc1ccc2c(=O)c(OC)c(-c3ccccc3)oc2c1` was tested, and the Potency was 13.9 µM (active). For `COc1cc2c(cc1OC)C1C(=O)c3ccc4c(c3OC1CO2)C=CC(C)(C)O4` (stereo not given), the Potency was “inactive”. With `CC1(C)C(OC(=O)CCC(=O)O)CC[C@]2(C)C1CC[C@@]1(C)C2C(=O)C=C2[C@@H]3C[C@@](C)(C(=O)O)CC[C@]3(C)CCC21C` (stereo not given in full) the Potency was 15.6 µM (active). With `COC(=O)[C@@]1(C)CCC[C@@]2(C)c3ccc(O)c(C(C)C)c3CCC21` (stereo not given in full) the Potency was “inactive”.

Each molecule was assayed against Rap guanine nucleotide exchange factor 3 (Homo sapiens) (UniProt O95398) (assay: Counterscreen qHTS for antagonist of cAMP-regulated guanine nucleotide exchange factor 3 (EPAC1) (AID 1645888;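 note: fluorescence loss as bound BODIPY-GDP is released from Rap1B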)). Details: Rap1B-BODIPY-GDP nucleotide exchange, fluorescence; series mostly up to 154 µM.
Sequence of Rap guanine nucleotide exchange factor 3 (Homo sapiens) (O95398 whole entry, looked up): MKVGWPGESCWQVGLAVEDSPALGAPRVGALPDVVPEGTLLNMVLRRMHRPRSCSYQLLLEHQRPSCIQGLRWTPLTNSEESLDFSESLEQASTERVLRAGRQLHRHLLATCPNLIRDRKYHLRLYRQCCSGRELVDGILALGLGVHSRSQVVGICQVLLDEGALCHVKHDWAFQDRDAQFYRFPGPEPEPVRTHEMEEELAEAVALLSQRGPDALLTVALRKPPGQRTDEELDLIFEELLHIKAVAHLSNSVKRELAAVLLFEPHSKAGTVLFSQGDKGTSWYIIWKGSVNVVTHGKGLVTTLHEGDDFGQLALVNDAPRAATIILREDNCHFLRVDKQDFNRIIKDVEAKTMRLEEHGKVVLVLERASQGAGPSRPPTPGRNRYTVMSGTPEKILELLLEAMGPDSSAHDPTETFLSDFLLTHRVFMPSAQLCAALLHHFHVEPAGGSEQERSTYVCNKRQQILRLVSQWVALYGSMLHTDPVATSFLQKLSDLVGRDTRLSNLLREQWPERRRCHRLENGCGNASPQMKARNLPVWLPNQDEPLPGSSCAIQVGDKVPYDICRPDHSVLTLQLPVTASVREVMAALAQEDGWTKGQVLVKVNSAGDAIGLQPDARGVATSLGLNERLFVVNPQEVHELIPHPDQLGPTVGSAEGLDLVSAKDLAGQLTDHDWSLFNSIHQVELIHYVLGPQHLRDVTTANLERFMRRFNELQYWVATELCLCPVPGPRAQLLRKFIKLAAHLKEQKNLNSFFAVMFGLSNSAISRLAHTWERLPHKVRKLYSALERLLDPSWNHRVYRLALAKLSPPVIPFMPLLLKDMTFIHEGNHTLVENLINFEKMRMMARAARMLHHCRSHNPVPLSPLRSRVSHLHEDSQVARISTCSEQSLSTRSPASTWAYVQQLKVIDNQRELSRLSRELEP
Procedure, shortened: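 Rap1B-BODIPY-GDP 250 nM + GDP 50 uM; cpds 7-pt, final 9.74 nM–152 uM (activator mode) or from 7.32 nM upwards (inhibitor mode); RT; FI 480/540 nm at 5 and 30 min, then ± cAMP, reread.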
With `CCOC(=O)c1c(NC(=O)CSc2nc3ccc(C)cc3[nH]2)sc2c1CC(C)(C)NC2(C)C` the Potency was “inactive”. With `Cc1cc(Nc2ccccc2)c2c([N+](=O)[O-])ccc(C)c2n1` the Potency was “inactive”. With `Cc1cc(C)nc(SCC(=O)c2ccc(F)c(C)c2)n1` the Potency was “inactive”. `COC(=O)C1=CN(Cc2cccs2)C=C(C(=O)OC)C1c1cccc(O)c1` was tested, and the Potency was “inactive”. `CCCCn1nnnc1C(c1ccccc1)N1CCN(c2ccc(F)cc2)CC1` (stereo not given) was tested, and the Potency was “inactive”. With `Cc1ccc(S(=O)(=O)Nc2ccccc2C(=O)Nc2nc(-c3ccc(F)cc3)cs2)cc1` the Potency was “inactive”. In the case of `Cc1cc(NC(=O)COC(=O)C(C)Oc2ccc(Cl)cc2Cl)no1` (stereo not given), the Potency is reported as “inactive”. With `Cc1ccc(CC#N)c(-c2c(CC#N)ccc(C)c2C)c1C` the Potency was “inactive”. `CCC(=O)NC(c1cccs1)c1cc([N+](=O)[O-])c2cccnc2c1O` (stereo not given) was tested, and the Potency was “inactive”. `COC(=O)c1c(-c2ccc(OC)cc2)sc2ccc(OC)cc12` was tested, and the Potency was “inactive”. `CC1=CC(C)(C)N(C(=O)c2ccc(F)cc2)c2cc3c(cc21)OCO3` was tested, and the Potency was “inactive”. In the case of `COc1ccc(OC)c(C(=O)c2ccc(Cl)cc2)c1`, the activity change, negative = inhibition is reported as 5.43% [at 30.8 µM] (inactive). `Cc1ccc2oc(C(=O)N3CCCCCC3)c(C)c2c1` was tested, and the Potency was “inactive”. In the case of `CCCCN(C(=O)c1ccc2c(c1)OCO2)c1ccccc1`, the Potency is reported as “inactive”. For `CCOC(=O)C1Nc2c(F)cc(C)cc2C2c3ccccc3CC12` (stereo not given), the Potency was “inactive”. `O=C1/C(=C\c2cc([N+](=O)[O-])ccc2O)SC(=S)N1Cc1ccc(Cl)cc1` was tested, and the Potency was “inactive”. For `O=[N+]([O-])c1ccccc1O[C@@H]1O[C@H](CO)[C@H](O)[C@H](O)[C@H]1O`, the Potency was “inactive”. For `Cc1nc2sc(C(c3cccs3)N3CCN(C(=O)c4ccco4)CC3)c(O)n2n1` (stereo not given), the Potency was “inactive”. In the case of `COc1cc(/C=C2\C(=N)N3N=C(S(C)(=O)=O)SC3=NC2=O)cc(OC)c1OCCOc1ccccc1C`, the Potency is reported as “inactive”. With `Cc1oc2cc([N+](=O)[O-])c(O)c([N+](=O)[O-])c2c1C(=O)c1ccc(Br)cc1` the Potency was “inactive”. For `Cc1c(Cl)cccc1NC(=O)Nc1cccnc1`, the Potency was “inactive”. For `O=C1/C(=C\c2ccc(Br)cc2)SC(=S)N1NS(=O)(=O)c1ccccc1`, the activity change, negative = inhibition was 6.09% [at 30.8 µM] (inactive). In the case of `COc1ccc(NC(=O)COC(=O)c2ccc(S(=O)(=O)N(C)c3ccccc3OC)cc2)cc1OC`, the Potency is reported as “inactive”. `N#Cc1c(C(F)(F)F)cc(-c2ccccc2)nc1SCc1nc(N)nc(N2CCOCC2)n1` was tested, and the Potency was “inactive”. With `Cc1ccc(-c2noc(CSc3nnnn3C3CCCCC3)n2)cc1` the Potency was “inactive”. `COc1ccc(NC(=O)c2cc(-c3ccco3)nc3ccccc23)cc1S(=O)(=O)N1CCOCC1` was tested, and the Potency was “inactive”. In the case of `CCSc1nc(C)cc(C)c1S(=O)(=O)c1ccccc1C`, the activity change, negative = inhibition is reported as 8% [at 30.8 µM] (inactive). With `COc1ccc(C(C#N)N2CCC(c3ccccc3)=N2)cc1OC` (stereo not given) the Potency was “inactive”. With `O=C(COc1ccccc1Cl)Nc1ccc(C(=O)c2ccc(C(=O)O)cc2)cc1` the Potency was “inactive”. With `CCn1c(O)c(/C=N/NC(=O)c2ccncc2)c(=O)n(CC)c1=S` the Potency was “inactive”. `COc1ccc(-c2csc(NC(=O)c3ccccc3NS(=O)(=O)c3ccc(F)c(F)c3)n2)cc1` was tested, and the activity change, negative = inhibition was -3.56% [at 30.8 µM] (inactive). In the case of `O=C(Nc1sc2c(c1C(=O)O)CCC2)c1ccccc1F`, the Potency is reported as “inactive”. For `O=C(O)c1ccc(/C=N/Nc2cccc(C(F)(F)F)c2)cc1`, the Potency was “inactive”. With `NC1=C(Cl)C(=O)c2ccc(S(N)(=O)=O)cc2C1=O` the Potency was “inactive”. For `Cc1ccc2oc(=O)c(/C=C(\O)c3ccco3)nc2c1`, the Potency was “inactive”. For `CCN(CC)c1ccc2cc(-c3nnc(-c4cccc(Cl)c4)o3)c(=O)oc2c1`, the Potency was “inactive”.
